VDR inhibitor: Inhibitors of the vitamin D receptor (VDR): qHTS; Vitamin D3 receptor (Homo sapiens), P11473; VDR-SRC2-3 peptide fluorescence polarization, 2 h; Potency, µM, hits mostly inhibitors; 0.93% of 400,000 active; AID 504847, 2011
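Signal is fluorescence polarization, reporting how far test compounds block the interaction of VDR with the SRC2-3 coregulator peptide after a 2 h room-temperature incubation.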
PLK1 PBD block: qHTS for Inhibitors of PLK1-PDB (polo-like kinase 1 - polo-box domain): Primary Screen; AID 720504, 2013; Potency, µM, actives largely listed as inhibitors; 2.8% of 360,000 active; Serine/threonine-protein kinase PLK1 (Homo sapiens), P53350; Plk1 PBD binding of FITC phosphopeptide, fluorescence polarization; further: series mostly up to about 57 µM; nearly all actives have a fitted effect of over 65% in size
DT40 TDP1 no CPT: qHTS for Inhibitors of human tyrosyl-DNA phosphodiesterase 1 (TDP1): qHTS in cells in absence of CPT; DT40 Tdp1-/- hTDP1 cells, no CPT, ATP luminescence, 48 h; 15% of 420,000 active; Potency, µM (top dose mostly 46.2 µM), actives largely listed as inhibitors; further: nearly all actives have a fitted effect of over 55% in size
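Growth kinetics read by CellTiter-Glo luminescence after ≥48 hr at 37 °C. Cells: DT40 Tdp1-/- stably carrying human TDP1, 400 per well, compound exposure in the absence of CPT (DMSO vehicle).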
DT40 TDP1 CPT: qHTS for Inhibitors of human tyrosyl-DNA phosphodiesterase 1 (TDP1): qHTS in cells in presence of CPT; AID 686979, 2013; 12% of 420,000 active; Potency, µM (doses to about 46.2 µM), hits mostly inhibitors; chicken DT40 Tdp1-/-;hTDP1 cells + 20 nM CPT, ATP luminescence, 48 h; further: nearly all actives have a fitted effect of over 55% in size
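Chicken DT40 Tdp1-/- cells complemented with human TDP1, 400 cells/well, exposed to compounds plus 20 nM camptothecin for at least 48 h at 37 C; viability read as ATP content by CellTiter-Glo luminescence.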
TDP1 block: qHTS Assay for Inhibitors of Tyrosyl-DNA Phosphodiesterase (TDP1). 0.28% of 350,000 active. Tyrosyl-DNA phosphodiesterase 1 (Homo sapiens), Q9NUW8. Potency, µM (series often up to 130 µM), hits mostly inhibitors. recombinant TDP1, AlphaScreen DNA substrate cleavage; further: nearly all actives have a fitted effect of over 40% in size
Target sequence (Q9NUW8 whole entry, looked up): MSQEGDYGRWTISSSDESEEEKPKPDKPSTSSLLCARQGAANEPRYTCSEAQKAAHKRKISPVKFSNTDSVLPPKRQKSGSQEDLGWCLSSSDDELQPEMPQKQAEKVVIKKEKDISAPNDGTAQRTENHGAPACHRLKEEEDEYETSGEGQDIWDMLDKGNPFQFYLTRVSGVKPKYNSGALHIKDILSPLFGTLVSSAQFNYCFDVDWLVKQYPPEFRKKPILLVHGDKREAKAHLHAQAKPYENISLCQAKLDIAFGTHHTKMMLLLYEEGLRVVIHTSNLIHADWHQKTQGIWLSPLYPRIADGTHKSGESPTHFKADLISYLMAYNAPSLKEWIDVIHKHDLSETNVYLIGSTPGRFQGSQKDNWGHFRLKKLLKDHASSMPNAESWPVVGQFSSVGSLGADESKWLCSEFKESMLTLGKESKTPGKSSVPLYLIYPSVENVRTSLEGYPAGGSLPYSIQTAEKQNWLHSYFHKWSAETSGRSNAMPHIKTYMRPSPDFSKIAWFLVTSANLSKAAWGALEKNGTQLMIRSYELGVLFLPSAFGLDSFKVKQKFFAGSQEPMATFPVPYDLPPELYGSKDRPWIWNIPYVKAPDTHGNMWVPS
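Enzyme-compound mixtures sat 15 min at room temperature, followed by a 5 min reaction with 15 nM final substrate and 10 min with AlphaScreen beads. Recombinant human Tdp1 was used at 1 nM final.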
GCN5L2 inh: qHTS Assay for Inhibitors of GCN5L2 | Histone acetyltransferase KAT2A (Homo sapiens), Q92830 | GCN5L2 HAT assay, ThioGlo1 CoA-SH fluorescence | AID 504327, 2011 | Potency, µM (top dose mostly 58.9 µM), usual class: inhibitors | 0.21% of 390,000 active
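Free CoA generated was detected with ThioGlo1 (50uM) fluorescence at Ex340nm/Em540nm, read immediately and after 20 min at room temperature. Enzyme, 20 nM in HEPES pH 7.5 buffer, saw compounds 15 min before adding 75uM H3(1-25) peptide and 70uM acetyl-CoA.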
Numbers stand for hits; n = inactive; u = inconclusive; x = no result shown; [ ] = dose if it differs, or a comment. A selection: hits, their analogues and other compounds. The true share with any hit is near 18%. The call rests on the fitted dose curve; in most records, active means well fitted curve in the direction sought with a large enough effect; inconclusive means small, poorly fitted or top-dose-only effect, or another doubt; inactive means no such curve, though single readings can be large; an effect the other way counts as inactive or inconclusive.

SMILES	VDR inhibitor	PLK1 PBD block	DT40 TDP1 no CPT	DT40 TDP1 CPT	TDP1 block	GCN5L2 inh
CSc1nnc(-c2sc3cc(Cl)ccc3c2Cl)n1C	n	n	26µM	u	n	n
COCCCNC(=S)N1CCC(C(=O)c2ccc3c(c2)OCCO3)CC1	n	n	n	u	n	n
Cc1ccc(-c2cc(N)n(-c3ccc(C)cc3)n2)cc1	n	n	u	u	n	n
COc1cccc(-c2ccc(NC(=O)C3CCCN(Cc4cccc(C)n4)C3)cc2)c1 (stereo unspecified)	x	n	23µM	u	x	x
CCOc1ccc(CNC(=O)CSc2nnc(C)c3c(C)n(-c4ccccc4)nc23)cc1	n	x	u	u	n	n
C#CCOCCOCCOCCNc1nc(N2CCN(C(=O)[C@H](CCCCN)n3cc(CN)nn3)CC2)nc(N2CCN(C(=O)[C@H](CC(N)=O)n3cc(C(N)[C@H](C)CC)nn3)CC2)n1 (stereo partly specified)	n	n	n	n	x	n
COc1ccc([C@H]2C[C@H](O)[C@@H](n3cc(-c4ccc(F)cc4)nn3)CN2C(=O)C2CCCCC2)cc1	x	n	n	n	x	x
C[C@@H]1CN(Cc2ccc3c(c2)CN(Cc2cccc4cccnc24)CCO3)C[C@H](C)O1	x	x	u	n[9.04 µM]	x	x
CCCn1c(=N)n(CC(=O)c2ccco2)c2ccccc21	n	n	n	n	n	n
COc1ccc(OC)c(/C=C/C(=O)OCC(=O)N2CCN(S(=O)(=O)c3ccc(C)cc3C)CC2)c1	n	n	u	u	n[0.505 µM]	n
O=C(Nc1cccc2cccnc12)c1csc([C@@H]2O[C@H](CO)[C@H](O)[C@H](O)[C@H]2O)n1	x	n	n	n	x	x
COCc1cc(O)c(O)c(O)c1-c1c(COC)cc(O)c(O)c1O	16µM	x	4.5µM	5µM	x	n
COc1cccc(C(=O)OCC(=O)NCCCc2ccccc2)c1	n	n	n	n	x	n
COc1cc(NC(=O)CCc2c(C)nc3c(-c4ccc(F)cc4)c(C)nn3c2C)cc(OC)c1OC	n	x	6.51µM	5.17µM	n	n
Cc1cc(O)c(N=Cc2cc3c(cc2[N+](=O)[O-])OCO3)cc1C	n	n	21µM	u	x	x
CC(C(=O)Nc1ccc(Cl)cc1Cl)N1C(=O)NC2(CCCCCCC2)C1=O (stereo unspecified)	n	n	u	u	n	n
CN(C)CC/C=C1\c2cc(F)ccc2CSc2ccccc21	n	n	u	u	n	n
Cc1ccc(S(=O)(=O)N2C[C@H]3N(C(=O)OC(C)C)N(C(=O)OC(C)C)C[C@H](OC(=O)Nc4cccs4)[C@@]3(O)C2)cc1	x	u	23µM	u	x	x
Cc1ccc2nc(SCc3nc4c(cnn4-c4ccccc4)c(=O)[nH]3)[nH]c2c1	n	n	16.4µM	20.6µM	n	n
O=C(Cn1nnc(-c2ccccc2)n1)N/N=C/c1cccc([N+](=O)[O-])c1O	n	n	21µM	u	n	n
CN(C)c1ccc(C(=O)N/N=C/c2cc(Br)cc(Br)c2O)cc1	n	n	12µM	6.5µM	x	n
COc1ccc(CNC(=O)CSc2ncc3c(n2)-c2ccc(Cl)cc2N(Cc2ccccc2)S3(=O)=O)cc1	n	x	u	u	n	n
S=C(NN=Cc1ccccn1)N(Cc1ccccn1)Cc1ccccn1	n	n	0.92µM	0.65µM	x	x
COc1ccc(C(=O)C23CC4CC(C2)CC(C(=O)c2ccc(OC)cc2)(C4)C3)cc1	n	n	16.4µM	u	n	n
O=c1cc(-c2ccccc2Cl)oc2c(NS(=O)(=O)c3cc(Cl)cc(Cl)c3O)ccc(O)c12	32µM	15µM	12µM	9.2µM	n	32µM
SMILES	VDR inhibitor	PLK1 PBD block	DT40 TDP1 no CPT	DT40 TDP1 CPT	TDP1 block	GCN5L2 inh
O=c1[nH]cccc1-c1nc2ccccc2n1Cc1ccccc1F	u	u	29µM	21µM	x	n
COc1ccc(CCC(=O)OCC(=O)Nc2c(C)n(C)n(-c3ccccc3)c2=O)cc1	n	n	n	n	n	n
CSc1ccc2c(c1)N(CC[C@H]1CCCCN1C)c1ccccc1S2	n	x	x	x	n[21 µM]	n
CCc1ccc(S(=O)(=O)c2nnn3c2nc(NCCc2ccccc2)c2sccc23)cc1	n	x	u	u	n	n
Cc1ccc(C(=O)Nc2ccc(Nc3ccccc3)cc2)c(Cl)c1	n	n	u	u	x	n
CN(c1ccccc1)c1nccc(=O)[nH]1	n	n	n	n	x	x
Cc1nc(-c2cccc(NC(=O)c3ccc(-n4cccn4)cc3)c2)cs1	n	n	10.3µM	14.6µM	n	n
O=C1N[C@@H](c2ccccc2)COC(=O)[C@@H](Cc2ccc(F)cc2)CC/C=C/C[C@@H]1CC(=O)N(CCO)Cc1ccccc1	n	n	18.4µM	13µM	n	n
O=C(Nc1ccc(Oc2ccccc2)cc1)c1csc([C@@H]2O[C@H](CO)[C@@H](O)[C@H]2O)n1	x	n	21µM	16µM	x	x
COc1cccc(/C=N/Nc2nnc(C)n2N)c1OCc1ccccc1Cl	n	n	23.1µM	u	n	n
FC(F)(F)c1ccccc1Cc1c(-c2cccc(Cl)c2)nc2c3ccccc3ccn12	x	n	20.6µM	u	x	x
CC1(Cc2ccccc2OC(F)(F)F)C(=O)Nc2ccc(OC(F)(F)F)cc21 (stereo unspecified)	x	n	21µM	21µM	x	x
CC(=O)Nc1ccc(NC(=O)COc2cccc3ccccc23)cc1	x	n	8.2µM	9.2µM	x	x
CC(=O)Nc1ccc(S(=O)(=O)NNC(=O)c2ccc3c(c2)OCO3)cc1	n	n	n	n	n	n
COc1ccc(C2c3c(ncn(CCc4ccccc4)c3=N)Oc3ccc4ccccc4c32)cc1OC (stereo unspecified)	x	x	x	x	n	x
O=C(O)C(c1ccccc1)C(O)c1ccc2c(c1)OCO2 (stereo unspecified)	n	n	n	n	x	x
O=C(Cc1ccc(O)cc1)N/N=C/c1cccnc1	n	n	n	n	n	n

High-throughput results: PubChem, National Center for Advancing Translational Sciences (NCATS)
